# According to PubChem BioAssay AID1851 (National Center for Advancing Translational Sciences (NCATS), 2009):
# Screen size: about 16,000 compounds; about 2,600 (16%) were called active. About 20% were inconclusive and are not listed. The list is a sample of the results. Unmarked numbers belong to inactive results. Calls follow the shape of the dose curve; as a rule, active = well fitted curve in the direction sought with a large enough effect; inconclusive = small, poorly fitted or top-dose-only effect, or effect the other way; inactive = no such curve, though single readings can be large or run the other way.
# Target: Cytochrome P450 2D6 (Homo sapiens) (UniProt P10635)
# Sequence (P10635 whole entry, looked up): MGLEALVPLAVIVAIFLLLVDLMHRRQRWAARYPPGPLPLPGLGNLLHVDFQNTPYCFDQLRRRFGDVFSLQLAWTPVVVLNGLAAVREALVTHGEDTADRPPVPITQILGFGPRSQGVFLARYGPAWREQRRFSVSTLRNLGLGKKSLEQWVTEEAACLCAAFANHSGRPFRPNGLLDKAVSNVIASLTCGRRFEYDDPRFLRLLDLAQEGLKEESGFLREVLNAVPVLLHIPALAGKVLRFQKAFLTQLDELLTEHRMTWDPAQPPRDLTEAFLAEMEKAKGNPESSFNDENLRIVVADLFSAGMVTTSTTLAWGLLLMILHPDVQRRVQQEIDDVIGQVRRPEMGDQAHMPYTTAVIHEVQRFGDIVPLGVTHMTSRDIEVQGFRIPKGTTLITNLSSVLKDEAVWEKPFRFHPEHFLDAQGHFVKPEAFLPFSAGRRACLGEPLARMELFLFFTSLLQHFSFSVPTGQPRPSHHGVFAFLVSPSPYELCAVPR
# Experiment: Cytochrome panel assay with activity outcomes
# Conditions: recombinant CYP, pro-luciferin dealkylation, luminescence, p450-cyp2d6; series mostly up to 57.1 µM; activity, negative = inhibition: at the top concentration
# % is scaled to controls: 0 for no effect and ±100 for the full control effect.
Structure (SMILES),"activity, negative = inhibition",AC50
CC1=CC(=C2C(=O)c3ccccc3C2=O)C=C(C)O1,-1.34%,–
Cc1ccccc1Cn1cc(NC(=O)CSc2nc3c(c(C(F)(F)F)n2)CCc2ccccc2-3)cn1,-12.6%,–
Oc1c(CN2CCOCC2)cc(-c2ccccc2)cc1CN1CCOCC1,–,12.6 µM (active)
CC12c3ccccc3C(c3ccccc31)C1C(=O)N(Cc3cccnc3)C(=O)C12 (stereo not drawn),-16.3%,–
CCCS(=O)(=O)N1CCCC(C(=O)NCCN2CCOCC2)C1 (stereo not drawn),4.14%,–
CC(=O)NCCNc1ncncc1-c1ccccc1C,-17.1%,–
CN(C)CCCn1cc(C2=C(c3c[nH]c4ccccc34)C(=O)NC2=O)c2ccccc21,-1.97%,–
COc1ccccc1NC(=O)Nc1nnc(-c2ccco2)s1,-1.54%,–
CCCCOc1ccc(C(=O)CCN2CCCCC2)cc1,–,5.01 µM (active)
S=c1c2[nH]cnc2ncn1CCSc1ncnc2nc[nH]c12,8.54% [at 11.4 µM],–
N=C1CCC[C@@H]1C(=S)SCCC(N)=O,0.37% [at 11.4 µM],–
C[C@@]12C(=O)OC(=O)[C@@]1(C)[C@@H]1CC[C@@H]2O1,2.37%,–
Clc1ccc2c(NCCNc3ccnc4cc(Cl)ccc34)ccnc2c1,-10.3% [at 11.4 µM],–
COc1cccc(C(=O)N(C)c2nnc(-c3ccncc3)s2)c1,–,2 µM (active)
Clc1ccc(/C=N/Nc2nnc(-c3ncc[nH]3)c3ccccc23)cc1,-28.8%,–
COc1ccccc1NC(=O)c1nn(-c2cccc(C(F)(F)F)c2)ccc1=O,-12.9%,–
CC(=O)C1=NOC(CNC(=O)c2c(-c3ccccc3Cl)noc2C)C1 (stereo not drawn),-4.95%,–

Structure (SMILES),"activity, negative = inhibition",AC50
Cc1c(NC(=O)CCCOc2ccccc2)cccc1[N+](=O)[O-],–,1.58 µM (active)
CCCCN1CCC(n2c(=O)[nH]c3ccccc32)CC1,–,3.16 µM (active)
COc1ccc(-c2nc3ccccc3c(=O)n2N)cc1,-1.03%,–
COc1cccc(Nc2ncc3nc(-c4cc(F)cc(F)c4)c(=O)n(CCC#N)c3n2)c1,-5.95%,–
CC(C)NCCCOc1ccc(Cl)cc1Br,–,0.178 µM (active)
O=C(CSc1nc(-c2ccccc2)cs1)N1CCc2ccccc21,-2.29%,–
O=C(c1ccccc1)c1nc2ccccc2n(CCCn2c(=O)c(C(=O)c3ccccc3)nc3ccccc32)c1=O,-5.06%,–
CC(C)CN1CC[C@@]2(CCCN(C(=O)c3cc(C(F)(F)F)cc(C(F)(F)F)c3)C2)C1,-14.7%,–
N/C(=N\OC(=O)c1cc(-c2ccccc2)nc2ccccc12)c1ccc(Cl)cc1,-8.2%,–
COc1ccc(NC(=O)N2CCC3(CC2)CCN(C(=O)c2cccc(F)c2)CC3)cc1,0.428%,–
Cc1[nH]c2ccccc2c1CCNC(=O)c1ccc2c(c1[N+](=O)[O-])C(=O)c1ccccc1C2=O,–,1.12 µM (active)
Clc1ccccc1OCCCCN1CCCC1,–,11.2 µM (active)
COc1ccc(NC(=O)COC(=O)c2c(-c3ccccc3)noc2C)cc1,-25.8%,–
O=c1c(-c2ccccc2)nc2cnc(N3CCOCC3)nc2n1CCc1ccccc1,-5%,–
Cn1cccc1C(=O)N1CCC2(CCN(C(=O)Nc3ccccc3)CC2)CC1,4.24%,–
O=C(c1ccccc1)c1cc(F)c(N2CCOCC2)cc1Cl,-19.5%,–
